JMJD2A Tudor inh: inhibitors of human JMJD2A Tudor domain. AID 504339. Potency, µM (highest dose often 114 µM), actives largely listed as inhibitors. AlphaScreen JMJD2A-Tudor / H3K4me3 peptide binding. O75164. actives 4.4% (n = 390,000); further: nearly all actives have a fitted effect of over 50% in size
ALOX12 inh: ALOX12 (human) lipoxygenase inhibition. actives 1.1% (n = 580,000). P18054. purified 12hLO, xylenol orange hydroperoxide absorbance. Potency, µM (top dose mostly 108 µM), actives largely listed as inhibitors
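Hydroperoxide product was detected by ferrous iron/xylenol orange as the 573 to 405 nm absorbance ratio. Arachidonic acid at 40 uM (final) was turned over for 30 min at room temperature by 150 nM human 12hLO, pH 7.0 Hepes buffer, after 15 min compound preincubation.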
BAZ2B inh: inhibitors of human BAZ2B bromodomain; Potency, µM (series often up to 114 µM), most hits filed as inhibitors; actives 4.4% (n = 360,000); AID 504333; AlphaScreen BAZ2B-H3K14Ac peptide displacement; Q9UIF8; further: nearly all actives have a fitted effect of over 60% in size
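BAZ2B (50 nM) with biotin-H3(5-23)K14Ac peptide (50 nM) in PBS pH 7.4, 0.01% Tween-20, preformed 30 min, then compound 30 min at room temperature; top concentration 110uM. AlphaScreen streptavidin donor/nickel chelate acceptor beads (10 ug/mL final), 20 min dark, signal read.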
PLK1 PBD block: blocks phosphopeptide binding to human PLK1 polo-box domain; actives 2.8% (n = 360,000); Plk1 PBD binding of FITC phosphopeptide, fluorescence polarization; Potency, µM, hits mostly inhibitors; AID 720504; P53350; further: series mostly up to about 57 µM; nearly all actives have a fitted effect of over 65% in size
Target sequence (P53350 whole entry, looked up, the tested form may be a part): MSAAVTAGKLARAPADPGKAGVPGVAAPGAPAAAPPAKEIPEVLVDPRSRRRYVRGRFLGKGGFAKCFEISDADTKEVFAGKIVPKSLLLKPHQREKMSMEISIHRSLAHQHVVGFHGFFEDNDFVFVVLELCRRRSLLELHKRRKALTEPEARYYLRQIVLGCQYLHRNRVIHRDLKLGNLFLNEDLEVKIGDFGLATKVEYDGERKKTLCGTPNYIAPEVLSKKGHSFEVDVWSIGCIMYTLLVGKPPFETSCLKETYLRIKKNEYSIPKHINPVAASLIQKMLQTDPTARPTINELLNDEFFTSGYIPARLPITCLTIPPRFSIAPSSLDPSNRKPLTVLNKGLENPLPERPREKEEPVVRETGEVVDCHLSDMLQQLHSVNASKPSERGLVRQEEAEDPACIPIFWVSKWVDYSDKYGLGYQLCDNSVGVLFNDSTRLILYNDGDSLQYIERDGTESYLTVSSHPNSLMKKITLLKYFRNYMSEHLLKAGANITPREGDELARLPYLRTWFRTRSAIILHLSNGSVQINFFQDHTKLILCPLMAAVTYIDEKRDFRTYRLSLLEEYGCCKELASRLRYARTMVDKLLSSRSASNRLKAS
HP1b chromo inh: inhibitors of HP1-beta chromodomain binding to methylated histone tails; P83916; AlphaScreen HP1-beta / biotin-H3K9me3 peptide binding; Potency, µM (series often up to 114 µM), most hits filed as inhibitors; actives 0.56% (n = 390,000); AID 540317; further: nearly all actives have a fitted effect of over 70% in size
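Compound inhibition of the preformed complex between 50 nM HP1-beta and 50 nM biotinylated H3K9me3 peptide was read by AlphaScreen. Buffer was PBS pH 7.4 with 0.01% Tween-20. Incubations ran 30 min at room temperature, with 10 ug/mL donor/acceptor beads.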
G9a block: blocks human histone lysine methyltransferase G9a; Q96KQ7; G9a H3K9 monomethylation, AlphaScreen, 2 h; Potency, µM (doses to about 102 µM), actives largely listed as inhibitors; actives 8.8% (n = 350,000); further: nearly all actives have a fitted effect of over 75% in size
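Signal arises when biotinylated H3K9 peptide, once monomethylated, bridges streptavidin donor and antibody-captured acceptor beads. Enzyme at 20 nM was preincubated 15 min with test compounds; peptide 500 nM and SAM 20 uM then reacted for 2 h.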
Numbers stand for hits; n = inactive; u = inconclusive; x = no result given; ! = repeats disagree; [ ] = dose if it differs, or a comment. The list is not random: actives were taken first. Their share in the collection is about 9%. The call rests on the fitted dose curve; in most records, active means well fitted curve in the direction sought with a large enough effect; inconclusive means small, poorly fitted or top-dose-only effect, or another doubt; inactive means no such curve, though single readings can be large; an effect the other way counts as inactive or inconclusive.

SMILES	JMJD2A Tudor inh	ALOX12 inh	BAZ2B inh	PLK1 PBD block	HP1b chromo inh	G9a block
CC(C(=O)NCc1ccccn1)n1nc(-c2ccccc2)c2ccccc21 (configuration not stated)	x	n	x	x	x	x
CCOC(=O)/C(C)=N/NC(=O)c1ccc([N+](=O)[O-])cc1	n	n	n	n	n	n
O=C(O)/C=C/C(=O)NCc1csc2ccccc12	n	25µM	n	n	n	x
O=C(Nc1ccccc1N1CCOCC1)c1ccc([N+](=O)[O-])o1	n	n	n	n	n	n
COc1ccccc1CNC(=O)CS(=O)(=O)c1ccc(C)cc1	n	n	n	n	n	79µM
Cc1cccc(OC[C@H]2C[C@@H](NC(=O)c3ccc(C#N)cc3)[C@H](O)[C@@H]2O)n1	x	25.1µM	x	x	x	x
c1ccc(Cc2c(C3CCCCC3)nc3c4ccccc4ccn23)cc1	x	n	x	n	x	x
CCOC(=O)c1c(N)ssc1=S	u	u	u	6.7µM	u	1µM
CCOC(=O)c1cc(-c2ccccc2)sc1NC(=O)C(C)C	n	n	n	30µM	u	n
COc1ccc(-c2cc3nc(C)c(CCC(=O)NC(C)c4ccccc4)c(C)n3n2)c(OC)c1 (configuration not stated)	n	n	u	x	n	n
COc1ccc(-c2cn3c(C)c(C(=O)Nc4cccc(C)n4)sc3n2)cc1	n	n	n	n	n	10µM
CCc1nnc2n1N=C(c1ccc(OC)cc1)CS2	n	n	n	n	n	n
COc1ccc(Cl)cc1NC(=O)CN(C)C(=O)Cc1ccsc1	n	n	n	n	n	28µM
CCOc1ccc(C(O)(c2ccccc2)C(CN2CCCC2)c2ccccc2)cc1 (configuration not stated)	14µM	n	n	6µM	n	n
COc1ccc(S(=O)(=O)Cc2ccc(C(=O)N3CC(C)CC(C)C3)o2)cc1 (configuration not stated)	n	n	n	n	n	n
COc1ccc(C(NC(=O)/C=C/c2ccco2)c2ccc(OC)c(OC)c2)cc1OC	n	u	u	n	n	8.91µM
CN(Cc1ccccc1)C(=O)COC(=O)CNS(=O)(=O)c1ccc2ccccc2c1	n	u	n	n	n	n
COc1ccccc1OCC(=O)N1CCC(c2nc3ccccc3o2)CC1	n	n	n	x	n	n
Cc1ccc(NC(=O)c2nc(S(=O)(=O)Cc3ccc(F)cc3)ncc2Cl)cc1C	n	n	n	x	n	n
NC(=O)c1c(NC(=O)c2cc(-c3ccc(F)cc3)on2)sc2c1CCCC2	n	n	n	x	n	1.8µM
CSC1=C(C#N)C(=O)NC(c2ccccc2O)S1 (configuration not stated)	n	u	u	2.1µM	n	n
COc1ccc(CCN(C)Cc2nc(-c3cnccn3)no2)cc1OC	n	n	n	n	n	u
O=C(CCc1nc2ccccc2c(=O)[nH]1)Nc1ccc(F)c([N+](=O)[O-])c1	n	u	n	n	n	40µM
COc1ccc(-c2cnc([C@@H]3COCCN3Cc3ncc[nH]3)[nH]2)cc1	x	n	x	x	x	x
CCn1nnc(C(=O)O)c1C(=O)O	20µM	n	u	n	n	u
SMILES	JMJD2A Tudor inh	ALOX12 inh	BAZ2B inh	PLK1 PBD block	HP1b chromo inh	G9a block
CCOC(=O)N/N=C/c1ccc(F)cc1F	n	n	n	n	n	n
Fc1ccc(C2NC(=S)NC3=C2N2CCC3CC2)cc1 (configuration not stated)	n	n	n	n	n	n
Cc1cccc(-c2n[nH]c(=S)n2Cc2ccccc2)c1	40µM	u	n	n	n	0.71µM
CC(C)OC(=O)c1cc2c(ccn2C)n1CC(=O)N(Cc1ccccc1)c1ccccc1	18µM	u	25µM	n	u	25µM
Cc1ccc(S(=O)(=O)NC[C@H]2O[C@@H](CO)[C@@H](O)[C@H]2N2CCN(c3cccc(C(F)(F)F)c3)CC2)cc1	x	15.8µM	x	x	x	x
CC(C)(C)c1ccc(C(=O)NC(=S)Nc2nc3c(s2)CCCC3)cc1	u	45µM	n	n	n	n
O=S(=O)(Nc1ccc(O)c2ccccc12)c1ccc(Br)cc1	x	x	45µM	x	x	40µM
CCOc1ccc(C(c2c(O)nc(SC)[nH]c2=O)c2c(O)nc(SC)[nH]c2=O)cc1	n	n	x	24µM	n	x
Oc1ccc(-c2csc(Nc3ncccn3)n2)c(O)c1	n	n	x	n	n	n
CCc1ccc(NC(=O)C(C)OC(=O)c2cccc(S(=O)(=O)N3CCc4ccccc4C3)c2)cc1 (configuration not stated)	n	n	n	n	n	7.94µM
CSC1=C(C#N)C(c2ccncc2)C(C(=O)Nc2ccccc2)=C(C)N1 (configuration not stated)	n	n	n	n	n	25.1µM
CCOc1ccc(-c2cn3c(n2)sc2cc(C(=O)NCCC4=CCCCC4)ccc23)cc1	n	n	n	x	n	n
CCc1ccc(CNCCNC(=O)c2ccco2)cc1	n	n	x	u	n	x
Cn1c(=O)[nH]c(Nc2ccc(F)cc2)c([N+](=O)[O-])c1=O	u	n	n	n	n	n
Cc1nc2ncccn2c1-c1csc(Nc2cccc(C(=O)O)c2)n1	u	u	n	u	u	u
Cc1ccccc1C1CC(=O)Oc2ccc(O)cc21 (configuration not stated)	x	x	x	x	x	10µM
COc1cccc(C2C=C(c3ccc(OC)cc3OC)Nc3nnnn32)c1 (configuration not stated)	n	x	n	n	n	44.7µM
COc1cccc(N/N=C/c2cccc(Br)c2O)c1	n	u	u	n	u	2.2µM
O=C1Cc2c(-c3cccc(CO)c3)n[nH]c2CN1Cc1ccccc1F	x	n	x	x	x	x
CC1CCCN(S(=O)(=O)c2ccc(C(=O)Nc3sc4c(c3C(N)=O)CCN(C)C4)cc2)C1 (configuration not stated)	n	n	n	n	n	n
CC1=Cc2ccccc2C(C#N)N1C(=O)c1ccccc1 (configuration not stated)	n	n	n	n	n	n
CC1=Nc2ncnn2C(c2ccccc2)/C1=N\O (configuration not stated)	n	n	u	n	n	50µM
O=c1[nH]c2ccc(-c3csc(Nc4ccc(F)cc4)n3)cc2o1	x	17.8µM	x	x	x	x
CN(C)CCCN(C(=O)c1ccc2ccccc2c1)c1nc2cc3c(cc2s1)OCO3	u	u	u	n	n	u
CCN(CC)CCCC(C)NC(=O)c1cccc(S(=O)(=O)N2CCc3ccccc32)c1 (configuration not stated)	n	n	n	n	n	45µM
O=C(OCc1noc(-c2ccco2)n1)c1cc(Br)c[nH]1	x	25.1µM	x	x	x	x
NC(=O)C1CCN(c2nc(-c3ccccc3C(F)(F)F)cs2)CC1	79.4µM	n	n	x	n	n[12.7 µM]
CCOC(=O)c1ccc(NC(=S)N(CCCN2CCCC2)Cc2ccco2)cc1	n	n	n	n	n	56.2µM
Nc1ccc2c(c1Cl)C(=O)c1ccc(N)c(Cl)c1C2=O	56.2µM	n	56.2µM	u	n	25.1µM
Cc1ccc(-c2csc(N)n2)cc1	n	n	x	n	n	x
